This is a sample that favours compounds with a hit; in the whole collection about 2.4% have one here.
GLP1R ag – qHTS of GLP-1 Receptor Agonists. HEK293 GLP-1R CRE-luciferase, luminescence, 4-6 h; cells express a hypersensitive GLP-1R form. Potency, µM (doses to about 45.6 µM), inactives show at the top dose activation, actives largely listed as activators. hit rate 0.007% among 380,000. AID 624172, 2012; note: potency is the fitted concentration of half-maximal effect; % of control where 0% means no effect
PTHR1 agonist – qHTS for PTHR1 Agonists: Primary Screen. Parathyroid hormone/parathyroid hormone-related peptide receptor (Homo sapiens), Q03431. HEK293 GP2 PTHR1 cells, GloSensor cAMP luminescence, 1 h. Potency, µM (titrated, usually from 115 µM), for the others: at the highest dose activation, actives largely listed as activators. hit rate 0.075% among 410,000. AID 743266, 2014; note: potency is the fitted concentration of half-maximal effect; nearly all actives have a fitted effect of over 55% in size
Target sequence (Q03431 whole entry, looked up): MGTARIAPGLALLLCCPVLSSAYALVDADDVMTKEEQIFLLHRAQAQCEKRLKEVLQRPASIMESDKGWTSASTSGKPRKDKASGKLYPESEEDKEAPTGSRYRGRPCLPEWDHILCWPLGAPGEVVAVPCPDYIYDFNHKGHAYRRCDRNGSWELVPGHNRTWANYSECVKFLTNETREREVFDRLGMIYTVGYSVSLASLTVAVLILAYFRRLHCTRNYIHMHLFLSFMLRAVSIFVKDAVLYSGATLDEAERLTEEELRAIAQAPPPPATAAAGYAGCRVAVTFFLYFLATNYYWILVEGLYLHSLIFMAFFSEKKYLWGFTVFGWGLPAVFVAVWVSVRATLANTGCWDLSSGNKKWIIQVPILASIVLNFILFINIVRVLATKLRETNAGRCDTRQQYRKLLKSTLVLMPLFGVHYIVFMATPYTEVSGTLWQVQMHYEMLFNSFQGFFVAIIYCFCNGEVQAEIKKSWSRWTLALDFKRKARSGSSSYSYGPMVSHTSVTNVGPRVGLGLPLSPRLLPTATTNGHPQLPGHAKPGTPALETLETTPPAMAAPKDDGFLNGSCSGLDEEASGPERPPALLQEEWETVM
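HEK-293-derived GP2 cells expressing PTHR1 and a GloSensor cAMP reporter, 3,000/well, plated overnight, given luciferin plus IBMX (each 0.5 mM as added) for 1 h at 37 °C, then compound for 1 h at 37 °C. Luminescence was read after 15 min at room temperature.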
GLP-1R inv ag – qHTS of GLP-1 Receptor Inverse Agonists (Inhibition Mode); HEK293 GLP-1R CRE-luciferase, luminescence, 24 h; GLP-1R form is constitutively active; Potency, µM (titrated, usually from 38.3 µM), inactives show at the highest dose activity change, negative = inhibition, usual class: inhibitors; hit rate 1.6% among 410,000; note: potency is the fitted concentration of half-maximal effect; % is set by controls: 0 for no effect and ±100 for the full control effect; nearly all actives have a fitted effect of over 55% in size
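Using stably transfected HEK293 (constitutively active GLP-1R, cAMP-luciferase reporter), compounds were incubated 24 hr and luciferase measured by luminescence.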
TRHR PAM – qHTS for Small Molecule Agonists and Allosteric Enhancers of Human TRH Receptor: Primary Screen for Enhancers | Thyrotropin-releasing hormone receptor (Homo sapiens), P34981 | TRHR cells, fluo-8 calcium fluorescence, EC20 TRH enhancement | hit rate 0.66% among 360,000 | enhancement, % at 2 µM; in the data active = enhancement above about 30%; note: 0% is about no effect
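Enhancer read-out: after compound pinning and an initial kinetic agonist-mode read, an EC20 of TRH (10 nM final) was injected and fluo-8 calcium signal (Ex 480/Em 530) followed at 1 s/cycle for 100 cycles in TRHR-expressing cells.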
GLP1R cytotox – qHTS of GLP-1 Receptor Inverse Agonists: Cytotox Screen. Potency, µM (titrated, usually from 38.3 µM), for the others: top-dose activity change, negative = inhibition, most hits filed as inhibitors. hit rate 0.13% among 410,000. HEK293 cAMP-luciferase reporter cells, luminescence, 24 h;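 note: loss of luciferase light is scored as toxicity; potency is the fitted concentration of half-maximal effect; % is set by controls: 0 for no effect and ±100 for the full control effect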
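Compound-treated cells are incubated 24 hr at 37 deg C under 5% CO2 after a 12 hour attachment period, then luciferase detection reagent is added and luminescence is measured following 12 min at room temperature; lowered signal indicates toxicity.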
TRHR agonist – qHTS for Small Molecule Agonists and Allosteric Enhancers of Human TRH Receptor: Primary Screen for Agonists | TRHR cells, calcium flux fluo-8, FDSS agonist mode | activation, % at 2 µM | hit rate 0.18% among 360,000; in the data active = activation above about 30%; note: 0% is about no effect
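Read-out: compound-evoked intracellular calcium rise in TRHR cells, fluo-8 dye, kinetic FDSS fluorescence at 1 s/cycle following a 10-cycle baseline. Cells cultured overnight before dye loading (30 min–1.5 h, RT).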
Starred values were filed as active, the others as inactive; i = inactive; ? = inconclusive; . = not tested or not shown; ! = not active in a repeat; [ ] = dose if it differs, or a comment. Unless noted, calls come from the whole dose curve; as a rule, active = well fitted curve in the direction sought with a large enough effect; inconclusive = small, poorly fitted or top-dose-only effect, or another doubt; inactive = no such curve, though single readings can be large; an effect the other way counts as inactive or inconclusive.

SMILES	GLP1R ag	PTHR1 agonist	GLP-1R inv ag	TRHR PAM	GLP1R cytotox	TRHR agonist
Cc1ccc(OC(=O)c2cccc(C(=O)Oc3ccc(C)cc3)n2)cc1	13%	i	1%	-4	16%	1
Cc1nc(C(=O)N2CCCC(C(=O)c3cccc(OC(C)C)c3)C2)cs1 (stereo not given)	11%	-2%	-16%	-2	1%	-1
COc1ccccc1CNCc1cc(OC)c(OC)cc1OC	-9%	-25%[57.5 µM]	1%	2	1%	0
COc1ccc(N(C(=O)COc2c(C)cccc2C)S(=O)(=O)c2ccc(Cl)cc2)cc1	.	-9%	10µM*	-1	0%	0
CCCn1c(C(C)Nc2nc(-c3cccc(Br)c3)cs2)nc2ccccc21 (stereo not given)	15%	0%	?	0	-25%	0
COCCCNCCCCSc1ccc(Cl)cc1	20%	i	11µM*	4	-4%	1
CC1=NN(C(=O)COc2ccc(C)c(C)c2)C(O)(c2ccc(Cl)cc2)C1 (stereo not given)	7%	-36%	13µM*	1	-13%	-1
O=S(=O)(Nc1cccc2c1CCCC2)c1cccc(C(F)(F)F)c1	6%	i	10µM*	-7	-4%	-2
CC(C)N(Cc1nc(-c2ccccc2)no1)C(=O)C(Cl)(Cl)Cl	11%	-36%	11µM*	2	5%	0
CCOc1ccccc1OCCN1CCC(Cc2ccccc2)CC1	10%	-25%	?	-1	?	-1
Cc1ccc(S(=O)(=O)Nc2cc3c(cc2NCc2ccccc2)n(C)c(=O)n3C)cc1	.	-18%	0%	-1	-13%	0
COc1ccccc1-c1oc2ccccc2c1C#CCO	1%	-8%	-6%	.	1%	.
O=C(Nc1ccc(Cl)c(Cl)c1)C1=Cc2ccccc2OC1	-20%	-81%[57.5 µM]	10µM*	-1	-27%	0
N#CC(=C1NC(=O)c2ccccc21)c1nc2ccccc2n1CCO	13%	i	10µM*	.	-25%	.
COc1ccccc1NS(=O)(=O)c1cccc(NC(=O)Nc2ccccc2)c1	-10%	-24%	5.6µM*	-5	?	-1
CCC(Oc1ccccc1)C(=O)Nc1cc(-c2ccccc2OC)nn1-c1ccccc1 (stereo not given)	.	-23%	4.5µM*	-3	8%	0
C1CC(=NN=C2CCSCC2)CCS1	9%	i	2%	.	-6%	.
Cc1ccc(Cc2nc3ccccc3nc2SCC(=O)N2CCCCC2C)cc1 (stereo not given)	-5%	-35%	10µM*	-1	-7%	0
COc1ccccc1C(CNC(=O)c1cccc(S(=O)(=O)Nc2ccc(C)cc2)c1)N1CCCC1 (stereo not given)	-5%	-9%	5.6µM*	2	-28%	1
O=C(CSc1nnc(COc2ccccc2)n1-c1ccccc1)c1cccs1	0%	-17%[57.5 µM]	8.9µM*	5	6%	1
Nc1ccc(Oc2ccc(F)cc2)nc1	6%	-20%	21%	34*	-4%	0
N#Cc1ccccc1OCC(=O)Nc1cccc(S(=O)(=O)N2CCCC2)c1	8%	0%	4%	5	7%	0
COc1cccc(/C=C/C(=O)OCC(=O)Nc2cccc(S(=O)(=O)N3CCCCC3)c2)c1OC	0%	-18%	-30%	34*	18%	0
N/C(Cc1ccccc1)=N\OC(=O)c1cccc2ccccc12	?	7%	13µM*	4	10µM*	-1
COc1ccc(NC(=S)N=Nc2c(O)[nH]c3ccccc23)cc1	-4%	-23%	?	-3	3.2µM*	-1
SMILES	GLP1R ag	PTHR1 agonist	GLP-1R inv ag	TRHR PAM	GLP1R cytotox	TRHR agonist
O=C(NCCc1ccccc1)c1oc2ccccc2c1COc1ccccc1	12%	-6%	3.2µM*	-3	16%	2
Cc1ccc(C2(C)NC(=O)N(CC(=O)N3CCN(S(=O)(=O)c4cccc([N+](=O)[O-])c4)CC3)C2=O)cc1 (stereo not given)	-5%	-5%	-20%	.	6%	.
COc1ccc(NC(=S)c2ccc3ccccc3n2)cc1	8%	-16%	?	1	?	0
COc1ccc(-c2sc3ccc(OC)cc3c2-c2ccc(OCCN3CCOCC3)cc2)cc1	-2%	-2%	10µM*	.	8%	.
CCOC(=O)C1CCCN(C(=O)c2ccc(CNS(=O)(=O)c3ccc(C)cc3)cc2)C1 (stereo not given)	14%	-7%	-8%	-4	-7%	-1
C[C@]12C(=O)N(c3ccc(F)cc3)C(=O)N1[C@H]1c3ccccc3OC[C@@H]1[C@H]2c1ccccc1	-5%	i	?	.	-19%	.
O=C(/C(=C\c1ccccc1)c1nc2ccccc2[nH]1)c1ccc(Cl)cc1	9%	-28%	?	-2	?	1
CC(=O)Nc1ccc(CNc2nc(NCc3cccs3)nc3ccsc23)cc1	14%	i	21%	.	1%	.
CCOc1ccc(S(=O)(=O)N2CCC(N3CCN(Cc4ccc(C)cc4)C(=O)C3=O)CC2)cc1	.	i	6%	11	-3%	-1
CCN1CCN(C(=O)CCS(=O)(=O)c2cc3c(cc2Cl)NC(=O)CO3)CC1	-4%	-7%	5%	2	3%	0
CC(C)CCn1c(-c2nonc2N)nc2ccccc21	1%	-10%[57.5 µM]	2.2µM*	4	-15%	1
COc1ccccc1N1CCN(CCCNC(=O)Cn2ncc3c([nH]c4ccccc43)c2=O)CC1	0%	-1%	?	32*!	3%	0
O=C(NC1CCN(Cc2ccccc2)CC1)C1CCCN(S(=O)(=O)c2cccc3nonc23)C1 (stereo not given)	1%	-60%	?	36*	1%	0
COCCN(Cc1nnc(-c2cccs2)o1)C(=O)c1cccc(S(=O)(=O)N2CCOCC2)c1	-2%	?	22%	9	-5%	1
